Laboratory results from the supplement of paper PMC10981050.
Several values for one entry are separate records, joined by “and”; a condition that tells them apart may be missing. Identical values can stand only once. Counter-ions that a name gives are not always drawn.

tested on: K562; assay: cell viability relative to vehicle control; higher = less cytotoxic; conditions: 10 µM; SRSF2 genotype: SRSF2 P95H/wt
How it was run: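 CRISPR-edited SRSF2 P95 mutant and isogenic wild-type clones of four leukaemia lines were screened against Selleck bioactive, kinase and epigenetic probe libraries, with identity-inconsistent compounds removed. Compounds were acoustically dispensed into 384-well plates at a single 10 µM dose, with 2000 cells in 50 µL medium per well. After 48 h, supernatant was removed and CellTiter-Glo luminescence was read. Viability was expressed as percent of the on-plate DMSO vehicle control, analysed in Genedata Screener.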

SMILES | cell viability
O=C(CCc1ccc(O)cc1)c1c(O)cc(O[C@@H]2O[C@H](CO)[C@@H](O)[C@H](O)[C@H]2O)cc1O [Trilobatin] | 96.2% and 98.8%
CC(C)n1nc(-c2ccc3oc(N)nc3c2)c2c(N)ncnc21 | 31.8% and 31.3%
COc1ccc(COc2ccc(Cc3cnc(N)nc3N)cc2OC)cc1 | 83.8% and 84%
COc1cc(O)c(C(=O)Nc2nc(C(=O)NCCN(C(C)C)C(C)C)cs2)cc1OC [Acotiamide hydrochloride] | 93.4% and 91.4%
CC(=O)N1C[C@H](O)C[C@H]1C(=O)O [Oxaceprol] | 101% and 93.4%
C/C=C(/C)C(=O)O[C@H]1[C@@H](OC(=O)CC(C)C)c2c(ccc3ccc(=O)oc23)OC1(C)C [Praeruptorin E] | 65.9% and 77.1%
CC(C)[C@H](O)C(=O)N[C@@H](C)C(=O)N[C@@H]1C(=O)N(C)CCc2ccccc21 | 106% and 107%
O=C(O)C1=CO[C@@H](O[C@@H]2O[C@H](CO)[C@@H](O)[C@H](O)[C@H]2O)[C@@H]2C(CO)=CC[C@H]12 [Geniposidic acid] | 105% and 91.2%
NC(=O)[C@@H]1CC[C@@H]2CN1C(=O)N2OS(=O)(=O)O [Avibactam sodium] | 102% and 116%
Oc1cc(O)c2c(c1)OC(c1ccc(O)c(O)c1)C(OC1(c3ccc(O)c(O)c3)Oc3cc(O)cc(O)c3C(O)C1O)C2 (stereo not given) [Proanthocyanidins] | 102% and 105%
CC(=O)OCC(=O)[C@@]1(O)[C@H](C)C[C@H]2[C@@H]3CCC4=CC(=O)C=C[C@]4(C)[C@@]3(F)[C@@H](O)C[C@@]21C [Dexamethasone acetate] | 105% and 106%
CCNC1(C(N)=O)CCN(c2ncnc3c2nc(-c2ccccc2Cl)n3-c2ccc(Cl)cc2)CC1 | 79.4% and 80.8%
COc1cc(Cc2cnc(N)nc2N)cc(OC)c1OC [Trimethoprim] | 102% and 101%
CCOC(=O)CC(=O)N1CCSC1COc1ccccc1OC (stereo not given) [Moguisteine] | 99.2% and 102%
O=C(O)C=CCCCCCCCO [Royal jelly acid] | 103% and 104%
COc1cc2c(cc1O)CC[n+]1cc3c(OC)c(OC)ccc3cc1-2 [Jatrorrhizine chloride] | 84.4% and 88.5%
CC(C)(C)S(=O)(=O)c1ccc2nccc(Nc3n[nH]c4ccc(F)cc34)c2c1 | 91.4% and 95.8%
Nc1c(Br)cc(Br)cc1CN[C@H]1CC[C@H](O)CC1 [Ambroxol HCl] | 103% and 109%
CN(C)CCCCC(=O)Nc1ccc(NC(=S)NC(=O)c2ccc(C(C)(C)C)cc2)cc1 [Tenovin-6] | 2.61% and 5.21%
Nc1nc2n[nH]nc2c(=O)[nH]1 [Azaguanine-8] | 85.3% and 81.8%

SMILES | cell viability
OCCOCCN1CCN(C(c2ccccc2)c2ccc(Cl)cc2)CC1 (stereo not given) [Hydroxyzine 2HCl] | 90.8% and 99.8%
c1cc2c(c3c1C[C@H]1c4cc5c(cc4CCN1C3)OCO5)OCO2 [Stylopine hydrochloride] | 90.4% and 91.9%
COc1c(-c2ccc3cc(NS(C)(=O)=O)ccc3c2)cc(-n2ccc(=O)[nH]c2=O)cc1C(C)(C)C [S5402 Dasabuvir(ABT-333).cdx] | 84% and 86.8%
OC[C@H]1O[C@@H](n2cnc3c(O)nc(O)nc32)[C@H](O)[C@@H]1O [Xanthosine] | 101% and 100%
CCOc1ccccc1N=Nc1c(C)[nH]n(-c2nc(-c3ccccc3)cs2)c1=O | 95.7% and 103%
Cc1ccc([C@@H]2O[C@H](CO)[C@@H](O)[C@H](O)[C@H]2O)cc1Cc1ccc(-c2ccc(F)cc2)s1 [Canagliflozin] | 93.4% and 99.1%
O=S1(=O)CCN(CN2CCS(=O)(=O)NC2)CN1 [Taurolidine] | 98.7% and 105%
CC(=O)OCC(=O)[C@@]1(O)CC[C@H]2[C@@H]3CCC4=CC(=O)CC[C@]4(C)[C@@]3(F)[C@@H](O)C[C@@]21C [Fludrocortisone acetate] | 110% and 103%
CCCCC(CC)COC(=O)C=Cc1ccc(OC)cc1 (stereo not given) [Octinoxate] | 106% and 102%
NC(=O)c1ccc(-c2nc(-c3ccc4c(c3)OCCO4)c(-c3ccccn3)[nH]2)cc1 | 102% and 103%
Cc1cc(-c2cc(C)c(NCCCS(=O)(=O)O)c(C)c2)cc(C)c1N | 106% and 93.5%
Cc1cn(-c2cc(NC(=O)c3ccc(C)c(Nc4nccc(-c5cnccn5)n4)c3)cc(C(F)(F)F)c2)cn1 [Radotinib] | 22.3% and 38.7%
O=c1c2ccccc2oc2ccccc12 [Xanthone (Genicide)] | 102% and 103%
Nc1nc2c(ncn2COCCO)c(=O)[nH]1 [Acyclovir (Aciclovir)] | 98% and 101%
CC(=O)O[C@]1(C(C)=O)CC[C@H]2[C@@H]3C[C@H](C)C4=CC(=O)CC[C@]4(C)[C@H]3CC[C@@]21C [Medroxyprogesterone acetate] | 82.5% and 92.8%
COC(=O)C[C@](O)(CCCC(C)(C)O)C(=O)O[C@@H]1C(OC)=C[C@]23CCCN2CCc2cc4c(cc2[C@H]13)OCO4 [Homoharringtonine] | 12.4% and 19.9%
Cc1cc(C)c(-c2csc(NC(=O)c3ccccc3)n2)c(C)c1 | 58.4% and 51.8%
C=C1CCC[C@]2(C)C[C@]3(O)OC(=O)C(C)=C3C[C@@H]12 [Atractylenolide III] | 105% and 101%
C[C@@H]1C[C@H]2[C@@H]3CCC4=CC(=O)C=C[C@]4(C)[C@@]3(Cl)[C@@H](O)C[C@]2(C)[C@@]1(OC(=O)c1ccco1)C(=O)CCl [Mometasone furoate] | 91.2% and 98.8%
CC(=O)O[C@]1(C(C)=O)CC[C@H]2[C@@H]3CCC4=CC(=O)CCC4=C3[C@@H](c3ccc(N(C)C)cc3)C[C@@]21C [Ulipristal acetate] | 91% and 94.2%
